Most compounds without a hit are left out; they make up all but 12% or so of the library.
Sfp inh: inhibitors of Bacillus subtilis Sfp phosphopantetheinyl transferase; Q9F4F7; Biochemical Sfp PPTase activity, qHTS; Potency, µM, without a hit: largest response in the series, negative = inhibition, hits mostly inhibitors; actives 3.5% (n = 310,000); AID 1490;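 further: the enzyme is Sfp with the accession as filed and its product quenches rhodamine fluorescence; 0% = enzyme reaction without inhibitor and -100% = no enzyme wells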
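Fluorescence-quenching assay: 15 nM Sfp-PPTase preincubated 15 min at room temperature with compound, then 5 uM rhodamine-CoA and 12.5 uM BHQ-2-labelled YbbR peptide added. Fluorescence (ex 525/em 598 nm) read at start and after 30 min; difference gives rate.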
PLK1 PBD block: PLK1 (human) polo-box domain binding inhibition. actives 2.8% (n = 360,000). P53350. AID 720504. Potency, µM, for inactives: max response, negative = inhibition, usual class: inhibitors. Plk1 PBD binding of FITC phosphopeptide, fluorescence polarization; further: series mostly up to about 57 µM; nearly all actives have a fitted effect of over 65% in size
ALDH1A1 inh: ALDH1A1 (human) enzyme inhibition; Purified ALDH1A1, NADH fluorescence, propionaldehyde substrate; actives 7.3% (n = 220,000); Potency, µM (top dose mostly 75.3 µM), for inactives: at the top dose activity, negative = inhibition, hits mostly inhibitors; P00352; active means well fitted inhibition curve with a large enough effect, not every such curve was filed as active; inconclusive means small, poorly fitted or top-dose-only effect, or another doubt; inactive means no such curve, though single readings can be large or run the other way;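 further: plate controls were no enzyme wells and a reference inhibitor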
Target sequence (P00352 whole entry, looked up): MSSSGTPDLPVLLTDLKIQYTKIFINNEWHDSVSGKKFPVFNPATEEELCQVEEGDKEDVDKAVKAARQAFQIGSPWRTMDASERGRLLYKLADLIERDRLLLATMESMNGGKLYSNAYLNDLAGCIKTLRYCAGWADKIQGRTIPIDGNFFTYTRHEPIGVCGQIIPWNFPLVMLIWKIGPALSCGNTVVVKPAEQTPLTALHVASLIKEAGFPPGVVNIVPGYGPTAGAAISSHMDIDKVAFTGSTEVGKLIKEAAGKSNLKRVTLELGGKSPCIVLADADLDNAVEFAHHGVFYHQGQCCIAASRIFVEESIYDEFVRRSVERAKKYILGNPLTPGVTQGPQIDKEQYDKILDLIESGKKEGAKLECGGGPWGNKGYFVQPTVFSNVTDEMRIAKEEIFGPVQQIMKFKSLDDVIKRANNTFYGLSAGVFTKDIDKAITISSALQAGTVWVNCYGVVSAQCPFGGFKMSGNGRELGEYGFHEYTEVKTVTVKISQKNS
RORg inh: inhibitors of mouse ROR gamma transcriptional activity; P51450; Drosophila S2 Gal4-RORgamma UAS-luciferase reporter, 20 h; Potency, µM (titrated, usually from 53.6 µM), for inactives: top-dose activity change, negative = inhibition, actives largely listed as inhibitors; actives 5.4% (n = 310,000); AID 2551; further: nearly all actives have a fitted effect of over 60% in size
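Stably transfected Drosophila Schneider cells are the test system, with ROR gamma fused to Gal4 and luciferase under UAS control; luminescence is read after 20 hr of 700 uM copper sulfate induction at ambient temperature.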
VP16 counter: counter-screen for ROR gamma inhibitors: Gal4-VP16 reporter; Drosophila S2 Gal4-VP16 UAS-luciferase, luminescence, 20 h; Potency, µM (doses to about 53.6 µM), for inactives: at the top dose activity, negative = inhibition, most hits filed as inhibitors; actives 3.5% (n = 310,000);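 further: Gal4-VP16 expression switched on by copper sulfate through the metallothionein promoter; nearly all actives have a fitted effect of over 50% in size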
Starred values were filed as active, the others as inactive; u = inconclusive; x = no result given; ! = not confirmed by another sample; [ ] = dose if it differs, or a comment. Unless noted, the call rests on the fitted dose curve; in most records, active means well fitted curve in the direction sought with a large enough effect; inconclusive means small, poorly fitted or top-dose-only effect, or another doubt; inactive means no such curve, though single readings can be large; an effect the other way counts as inactive or inconclusive. Unless noted, on the % scale 0 is the no-effect control and ±100 the full control effect; potency means the concentration at half of the fitted maximal effect.

SMILES	Sfp inh	PLK1 PBD block	ALDH1A1 inh	RORg inh	VP16 counter
Cc1nc2cnc(N(C)C)nc2n(CCc2ccccc2)c1=O	3%	x	u	24%	-3%
Cc1ccc(CC(=O)NNC(=O)c2cccs2)cc1C	x	-2%	x	x	x
O=C(/C(=C/O)N=Nc1ccccc1Cl)c1ccccc1	3%	-5%	7.9µM*	9%	-14%
CCC(=O)Oc1ccc(C/C(=N\O)c2ccc(O)cc2O)o1	-18%	u	u	2.2µM*	u
COC(=O)CC1Oc2cc3oc4c5ccccc5oc(=O)c4c3cc2O1 (configuration not stated)	5%	x	u	u	-8%
O=[N+]([O-])c1ccc(N2CCN(C(=S)NC3CCCCC3)CC2)cc1	11%	-1%	5µM*	-1%	u
COc1cccc(-c2nccc(NCc3ccccc3OC)n2)c1	-20%	x	-12%	u	-1%
CC(=O)Nc1sc2c(c1C(N)=O)CCCC2	30%	-10%	4%	30%	10%
CC(NS(=O)(=O)c1ccc(Br)s1)c1ccccc1 (configuration not stated)	7%	-5%	x	-1%	2%
O=C1CC(c2ccco2)=Nc2ccccc2N1	50µM*	-4%	u	-5%	-4%
CCOc1ccc(C(=O)CCC(=O)N(CC)CC(=O)NCc2cccs2)cc1	x	-7%	x	x	x
COCCNC(=O)C1(C)CCCN(C(=O)c2ccc(C(F)(F)F)cc2)C1 (configuration not stated)	x	1%	x	x	x
CCOc1cc(C=C(C#N)C#N)ccc1Oc1ccc([N+](=O)[O-])cn1	-17%	-25%	3.2µM*	12%	7%
Cc1cccc(C)c1NC(=S)N1CCC(c2ccccc2)C1 (configuration not stated)	3%	-9%	-3%	16µM*	35µM*
C[C@H](NC(=O)c1ccc(Cl)c(Cl)c1)c1ccc(-c2ccccc2)cc1	x	x	5%[13.5 µM]	x	x
Cc1cc(C=O)c(C)n1-c1ccc(N2CCOCC2)c([N+](=O)[O-])c1	5%	-11%	2.5µM*	-23%	4%
Cc1cccc(C)c1NC(=O)C(c1cc2ccccc2o1)N1CCN(C)CC1 (configuration not stated)	x	-12%	x	x	x
COc1ccc(-c2n[nH]nc2C2=CC(=O)CC(C)(C)C2)cc1	x	-13%	x	x	x
N#Cc1cnn2c(=O)[nH]cnc12	x	-4%	x	x	x
O=C1CC(NCC2CCCO2)C(=O)N1c1ccc(Cl)cc1 (configuration not stated)	-8%	-9%	u	u	-7%
CC1(C(=O)NC(=S)NNC(=O)c2ccncc2)CCCCC1	-24%	-4%	-15%	5µM*	13µM*
O=C(Nc1ccc(F)cc1)C1CC(=O)n2c(nc3ccccc32)N1 (configuration not stated)	-16%	2%	16%	17%	-6%
Cc1cnc(NC(=O)Cc2c[nH]c3ccccc23)s1	-2%	-5%	25µM*	34%	-3%
CCCC(=O)Nc1cc(S(=O)(=O)N2CCCCC2)ccc1N1CCOCC1	x	-7%	x	x	x
CO/N=C(/C(=O)NC1C(=O)N2C(C(=O)O)=C(CSc3nc(=O)c(O)nn3C)CSC12)c1csc(N)n1 (configuration not stated)	50µM*!	x	-2%	-9%	-11%
SMILES	Sfp inh	PLK1 PBD block	ALDH1A1 inh	RORg inh	VP16 counter
Cc1ccc(C)c(S(=O)(=O)N2CCN(Cc3ccc(O)c4ncccc34)CC2)c1	18%	-4%	4%	2µM*	3.2µM*
S=C(Nc1ccc(Oc2ccccc2)cc1)NC1CCCC1	9%	-3%	-10%	5µM*	5µM*
C=CCc1c(C)nc(SCc2nc3ccccc3c(=O)[nH]2)[nH]c1=O	u	-3%	14µM*	33%	16%
Cc1cc(NS(=O)(=O)c2ccc(NS(=O)(=O)c3ccc(CC(C)C)cc3)cc2)nc(C)n1	-3%	0%	32µM*	20%	-20%
COc1ccc(C(=O)NNC(=S)NC(=O)C(C)(C)C)cc1	-3%	-7%	4%	-8%	-27%
Cc1cc(NC(=O)c2cc(-c3ccc(C)c(C)c3)nc3ccccc23)no1	-15%	-8%	u	-35%	-7%
CC(C)(C)c1ccc(/C=N/N2C(=O)CSC2=S)cc1	-1%	-8%	x	10µM*	u
O=C(NCc1cccnc1)c1ccc2c(=O)n(CCCN3CCCC3=O)c(=S)[nH]c2c1	-2%	-8%	6%	12%	-3%
COCCNC(=O)c1ccc2c(=O)n(CCCN3CCCC3=O)c(=S)[nH]c2c1	50µM*	0%	u	-4%	-3%[10 µM]
COc1ccc([C@@H]2C[C@H]3[C@@H](CN2S(=O)(=O)c2ccccc2)C(=O)C[C@@H](c2cccc4ccccc24)N3S(=O)(=O)c2ccc(C)cc2)cc1	x	-5%	x	x	x
CCCCCCCC/C=C\CCCCCCCC(=O)OC[C@@H](O)COP(=O)(O)O	23%	x	2%	4%	-4%
CSCCC(c1nnnn1C1CCCCC1)N1CCN(C/C=C/c2ccccc2)CC1 (configuration not stated)	x	7%	x	x	x
CCOC(=O)N1CCN(C(=O)CSCC(=O)N=c2sc3cc(OC)ccc3n2C)CC1	x	27µM*	x	x	x
CCOC(=O)C(NC(C)=O)(Nc1ccc(S(=O)(=O)Nc2cc(C)nc(C)n2)cc1)C(F)(F)F (configuration not stated)	21%	-10%	14µM*	-11%	-9%
O=C(O)c1c(C(=O)N2N=C3/C(=C/c4ccccc4)CCCC3C2c2ccccc2)cccc1[N+](=O)[O-] (configuration not stated)	-26%	u	u	14%	-4%
C[C@H](CO)N1C[C@H](C)[C@@H](CN(C)S(=O)(=O)c2ccccc2)Oc2c(NS(=O)(=O)c3ccccc3)cccc2C1=O	x	-5%	x	x	x
COc1ccc2nc(/C=N/NC(=O)[C@@H]3CCCN3C(=O)OC(C)(C)C)ccc2c1	89µM*	0%	x	-30%	-4%
COc1cc([N+](=O)[O-])c(C)cc1NC(=O)c1ccc(OC)c(OC)c1	x	-8%	x	x	x
CCCCNC(=O)c1c(N)[nH]c(C(=O)c2ccccc2)c1-c1ccc(Cl)cc1	x	-8%	x	x	x
CCn1c(=O)c(C(=O)CN(C)Cc2cccc(OC)c2OC)c(N)n(Cc2ccccc2)c1=O	63µM*	-33%	u	-8%	-18%
